The whole screen tested about 48,000 compounds, of which about 13,000 (27%) showed an effect of 50% or more. The list shows a part of the results.
Each compound was assayed on Wolbachia pipientis (assay: Anti-Wolbachia Cell-Based Screen). Conditions: 5 µM.
Type: functional
Set-up: scale not given: in the data most compounds retested in dose-response had high values

| Compound | Percent Effect [%] |
| --- | --- |
| Cc1noc([C@@H]2C[C@H]3CN(CC4CCOCC4)C[C@H]3O2)n1.O=C(O)C(F)(F)F | 45.83 |
| Cc1nnc(-c2cccc(N3CCC(NC(C)CC(C)C)CC3)c2)s1 (configuration not stated) | 13.1 |
| O=C(COC1CCCCC1)N1CCCC(n2ccnc2)C1 (configuration not stated) | 76.06 |
| Cn1cc(-c2nc(CNCCn3cccn3)cs2)cn1 | 1.057 |
| CCOc1ccc(CC(CNC(=O)c2ccc(C)s2)C(N)=O)cc1 (configuration not stated) | -16.33 |
| CCn1cc(-c2cc(C(F)(F)F)n(CCCN)n2)cn1 | 69.39 |
| CCOc1ncccc1CNCc1c(C(C)C)nn(C)c1N(C)C | 98.21 |
| CNc1cccc(CC2COCCN(C(=O)c3cnn(C)c3)C2)n1 (configuration not stated) | 151.8 |
| CCCS(=O)(=O)N1CC(=O)N(Cc2cccc(OC)c2OC)CC(O)C1 (configuration not stated) | 125.8 |
| COc1ccc(C(CC(=O)O)NC(=O)c2cc(C)on2)cc1 (configuration not stated) | 2.487 |
| CC(C)CC(=O)Nc1cc(C(=O)N(C)C(C)C)ccc1Cl | -13.72 |
| COc1ccc(NC(=O)NCc2cccc(N(C)C)n2)c(Cl)c1 | 3.933 |
| CNC(=O)NC(=O)CCSc1ccccc1Cl | -6.595 |
| Cc1nc(C(=O)N2CCC(c3nccn3Cc3ccncc3)CC2)cs1 | -0.8492 |
| Fc1ccc(NC2CCCN(Cc3ccncc3)C2)cc1 (configuration not stated) | 7.502 |
| COc1ccc(C(=O)N2CCCC3(CCCC(=O)N3C)C2)cc1 (configuration not stated) | 91.19 |
| O=C(Nc1cccs1)N1CC(c2nc(C3CC3)no2)C1 | 10.74 |
| CC(Cn1cccn1)NCc1csc(-c2ccc3c(c2)OCO3)n1 (configuration not stated) | -1.421 |
| N#Cc1ccc2c(c1)CN(C(=O)C1CC=CC1)C2c1cnco1 (configuration not stated) | -2.479 |
| CSc1ccc(OC(C)C(=O)Nc2cc(C)n[nH]2)cc1 (configuration not stated) | -10.9 |
| CC(C)COC1CCN(C(=O)c2ccc(C(F)(F)F)[nH]c2=O)CC1 | 17.18 |
| COCCNC(=O)[C@H]1CN(Cc2nccs2)C[C@H]2OCC[C@@H]12.O=C(O)C(F)(F)F.O=C(O)C(F)(F)F | -11.72 |
| CC(=O)N1CCN(CCCSCc2ccccc2)CC1 | -1.866 |

| Compound | Percent Effect [%] |
| --- | --- |
| c1ccc2oc(CCCN3CCCCC3Cn3cncn3)nc2c1 (configuration not stated) | 92.19 |
| CC(C)SCc1cccc(NC(=O)NCCc2nnc[nH]2)c1 | 5.819 |
| CCc1nc(C2CCCN2C(=O)c2ccc(=O)n(CC)n2)no1 (configuration not stated) | -10.47 |
| CCOCCNC(=O)c1cccc(S(=O)(=O)NC[C@@H]2C[C@H](F)CN2)c1 | -1.824 |
| CN1CCC(c2cccc(NCc3nccn3C)n2)CC1 | 108.8 |
| Cc1cnc(C(=O)N2CCC3(CCCN(c4nncs4)C3)C2)cn1 (configuration not stated) | -22.67 |
| N#Cc1ccccc1N1CC2(CCCCN2CC2CC2)CC1=O.O=C(O)C(F)(F)F (configuration not stated) | -5.23 |
| O=C(c1ccc2nccnc2c1)N1C[C@@H](CN2CCCC2)[C@@H](CO)C1 | -11.65 |
| COc1ccc2c(c1)C1(CCN(Cc3nccs3)CC1)N(C)CC2.O=C(O)C(F)(F)F.O=C(O)C(F)(F)F | 6.008 |
| CN(Cc1cccnc1)CC1CNCc2nccn2C1 (configuration not stated) | -0.6774 |
| CC(C)c1nc(N2CCC(N3CCCCCC3)CC2)c2cnn(C)c2n1 | 83.71 |
| Cc1cc2n(n1)CC(CNC1CCN(Cc3ccccc3C)CC1)CN2 (configuration not stated) | -1.399 |
| COc1cc(F)c(CN2CCN(CC(C)C)C(=O)C2C)cc1OC (configuration not stated) | 4.949 |
| O=C(CO[C@@H]1CC[C@H]2[C@H]1OCCN2c1ncccn1)N1CCCC1.O=C(O)C(F)(F)F | -14.02 |
| O=C(O)c1csc(S(=O)(=O)N2CCN(Cc3ccc(Cl)cc3)CC2)c1 | 3.67 |
| O=C1CN(C(=O)C2CCCCC2)CC(O)CN1Cc1ccc(Cl)cc1 (configuration not stated) | 110.4 |
| O=C(Cn1cccnc1=O)NC(Cc1cccs1)c1ccccn1 (configuration not stated) | -8.701 |
| COc1ncc(C2(O)CCN(Cc3c(F)cccc3F)CC2)c(OC)n1.Cl | 1.004 |
| COc1cccc2c1OCC(NC(=O)NCCC(N)=O)C2 (configuration not stated) | 107.1 |
| CN(C)C[C@H]1C[C@@H](CO)CN(C(=O)CCc2nc(Cl)n[nH]2)C1 | -2.145 |
| Cc1nccc(-c2ccccc2)c1C(=O)N1CC[C@](C)(O)C(C)(C)C1 | -0.4275 |
| Cc1cc(C2CCCCN2C(=O)CN2C(=O)OC(C)(C)C2=O)no1 (configuration not stated) | 120.5 |
| Cc1cnn(C2CN(Cc3nc(C(C)(C)C)no3)C2)c1 | -1.752 |

| Compound | Percent Effect [%] |
| --- | --- |
| C[C@@H](NC(=O)c1cnccn1)c1c(-c2ccc(F)cc2)noc1C(=O)O | 0.3029 |
| CN(C)Cc1nn(C)c2c1CCN(S(=O)(=O)c1cccs1)C2 | 12.48 |
| Cc1c(CNC(=O)NCc2cccc(-n3cncn3)c2)cnn1C | -0.3036 |
| C/C(=C\c1ccco1)CN(C)C(C)c1ccccn1 (configuration not stated) | 4.306 |
| COc1cccc([C@@H]2N[C@H](c3nccs3)Cc3ccsc32)c1OC | 146.2 |
| COc1cc(CNC(=O)Nc2cc(C(F)(F)F)c[nH]c2=O)ccn1 | -10.71 |
| CSCCCN1CCCC1c1noc(C)n1 (configuration not stated) | -3.652 |
| Cn1ccnc1SCCNC(=O)Cn1cnc2ccccc2c1=O | 4.017 |
| CS(=O)(=O)N[C@@H]1COC[C@@H]2CN(Cc3ccoc3)C[C@@H]21 | 104.1 |
| CCNc1cc2c(nn1)CCN(C(=O)c1cc3ccccc3[nH]c1=O)C2 | -5.583 |
| Cc1noc(C)c1CN1C(=O)[C@H]2CC[C@@H]1CN(Cc1cccnc1N)C2 | 18.74 |
| O=C(O)C(F)(F)F.O=C(c1cnccn1)N1CCN2C[C@H](OCc3ccccc3F)C[C@H]2C1 | 4.203 |
| CCc1ncc(C(=O)N(CC)CCOC)cn1 | -25.3 |
| O=S(=O)(NC1=NCN(CCc2cccs2)CN1)c1ccc(F)cc1 | 4.244 |
| N#Cc1cccc(N2CCCC3(CN(C(=O)NC4CC4)CCO3)C2)c1 (configuration not stated) | 4.321 |
| Cc1ccc(-c2nc(CN3CCn4c(nnc4C4CC4)C3)co2)cc1 | -3.724 |
| O=C(O)C(F)(F)F.O=C([C@@H]1COC[C@H]2CN(C3CCOCC3)C[C@H]21)N1CCCO1 | 1.407 |
| CCc1nc(C2CCCN2C(=O)c2c[nH]c(C)n2)no1 (configuration not stated) | -5.998 |
| CC(C)(O)c1cn(C2CCN(c3ncccc3Cl)CC2)nn1 | -4.75 |
| CC(=O)c1cnc(NCCCN2CCOCC2)nc1C | 89.28 |
| Cc1occc1C(=O)NC1CCN(C(=O)Nc2cccnc2)CC1 | 26.57 |
